From PubChem BioAssay (NCATS)
Inconclusive results are not listed. Calls of active or inactive are those of the source. Unless noted, the call rests on the fitted dose curve; in most records, active means well fitted curve in the direction sought with a large enough effect; inconclusive means small, poorly fitted or top-dose-only effect, or another doubt; inactive means no such curve, though single readings can be large; an effect the other way counts as inactive or inconclusive.

Assays:
[1] = target: Ubiquitin carboxyl-terminal hydrolase 2 (Homo sapiens) (UniProt O75604); assay: qHTS Validation Assay for Inhibitors of Ubiquitin-specific Protease USP2a Using CHOP2 as the Reporter (AID 463106); further: potency means the concentration at half of the fitted maximal effect
Ubiquitin carboxyl-terminal hydrolase 2 (Homo sapiens), sequence (O75604 whole entry, looked up): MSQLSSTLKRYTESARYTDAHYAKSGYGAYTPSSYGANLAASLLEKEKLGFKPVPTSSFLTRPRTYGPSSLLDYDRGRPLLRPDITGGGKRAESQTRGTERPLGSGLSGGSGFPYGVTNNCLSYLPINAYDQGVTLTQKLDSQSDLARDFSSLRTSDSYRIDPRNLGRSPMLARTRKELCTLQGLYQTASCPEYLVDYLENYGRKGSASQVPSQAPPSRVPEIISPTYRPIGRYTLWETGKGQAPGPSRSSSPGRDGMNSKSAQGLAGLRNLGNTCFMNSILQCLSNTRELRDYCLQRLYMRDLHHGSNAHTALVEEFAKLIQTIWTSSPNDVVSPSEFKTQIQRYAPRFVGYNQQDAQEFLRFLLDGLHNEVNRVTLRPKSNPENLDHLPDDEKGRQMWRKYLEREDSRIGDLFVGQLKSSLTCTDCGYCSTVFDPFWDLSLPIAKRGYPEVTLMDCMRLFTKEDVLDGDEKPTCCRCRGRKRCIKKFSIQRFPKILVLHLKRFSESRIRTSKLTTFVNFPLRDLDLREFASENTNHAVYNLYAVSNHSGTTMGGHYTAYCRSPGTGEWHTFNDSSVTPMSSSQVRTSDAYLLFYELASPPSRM
Summary of the method: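 Inhibition is expressed relative to NEM as the full-inhibition control, with concentration-response curves classed by fit quality, magnitude and activity. Enzyme (USP2 core, 10nM) meets 25nM Ub-CHOP2 after compound preincubation; readings are taken at 60min.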

[2] = target: DNA polymerase III PolC-type (Bacillus subtilis (strain 168)) (UniProt P13267); assay: qHTS Validation Assay for the Inhibitors of DNA Replication in Gram-Positive Bacteria (AID 485295);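 further: reconstituted holoenzyme with PolC plus beta clamp SSB and primase; PicoGreen fluorescence of double-stranded DNA made on primed circular M13 template; series mostly up to about 57 µM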
DNA polymerase III PolC-type (Bacillus subtilis (strain 168)), sequence (P13267 whole entry, looked up): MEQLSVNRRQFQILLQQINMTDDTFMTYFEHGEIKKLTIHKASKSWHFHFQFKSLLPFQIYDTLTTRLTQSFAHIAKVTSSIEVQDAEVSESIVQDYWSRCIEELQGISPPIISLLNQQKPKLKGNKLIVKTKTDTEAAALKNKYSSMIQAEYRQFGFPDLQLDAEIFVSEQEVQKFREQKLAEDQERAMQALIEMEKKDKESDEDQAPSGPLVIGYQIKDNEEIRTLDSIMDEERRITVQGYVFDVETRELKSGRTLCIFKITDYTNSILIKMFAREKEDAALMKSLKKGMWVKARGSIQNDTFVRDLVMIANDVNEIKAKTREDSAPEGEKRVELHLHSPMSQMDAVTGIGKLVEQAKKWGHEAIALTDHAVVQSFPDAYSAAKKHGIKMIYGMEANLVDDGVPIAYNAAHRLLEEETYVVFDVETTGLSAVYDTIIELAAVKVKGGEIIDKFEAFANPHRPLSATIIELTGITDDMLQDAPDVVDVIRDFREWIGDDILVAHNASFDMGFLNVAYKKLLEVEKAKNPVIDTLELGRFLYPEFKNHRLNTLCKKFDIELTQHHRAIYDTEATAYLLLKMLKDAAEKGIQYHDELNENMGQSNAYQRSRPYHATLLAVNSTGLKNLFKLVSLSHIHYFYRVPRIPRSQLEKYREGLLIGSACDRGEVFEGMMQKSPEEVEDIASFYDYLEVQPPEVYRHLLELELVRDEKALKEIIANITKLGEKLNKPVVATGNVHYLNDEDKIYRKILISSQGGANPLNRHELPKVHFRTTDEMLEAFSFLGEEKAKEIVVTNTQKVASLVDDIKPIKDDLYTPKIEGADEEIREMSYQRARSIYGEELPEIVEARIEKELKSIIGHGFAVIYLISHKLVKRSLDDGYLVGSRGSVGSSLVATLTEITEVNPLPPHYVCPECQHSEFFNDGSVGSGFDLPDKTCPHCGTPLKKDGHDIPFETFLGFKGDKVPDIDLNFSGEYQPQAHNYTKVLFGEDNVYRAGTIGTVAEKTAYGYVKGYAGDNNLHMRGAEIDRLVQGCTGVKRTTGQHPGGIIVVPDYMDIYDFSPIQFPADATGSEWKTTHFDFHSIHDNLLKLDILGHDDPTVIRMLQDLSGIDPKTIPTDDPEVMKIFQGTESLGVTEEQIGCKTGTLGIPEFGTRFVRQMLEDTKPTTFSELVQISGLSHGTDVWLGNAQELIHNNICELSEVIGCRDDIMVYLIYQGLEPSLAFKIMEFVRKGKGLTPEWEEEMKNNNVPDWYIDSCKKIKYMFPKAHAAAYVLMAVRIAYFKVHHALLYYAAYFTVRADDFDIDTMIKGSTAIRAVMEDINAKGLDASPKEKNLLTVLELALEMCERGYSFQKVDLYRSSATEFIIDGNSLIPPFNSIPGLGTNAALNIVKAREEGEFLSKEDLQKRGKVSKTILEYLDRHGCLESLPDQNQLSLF
Summary of the method: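 Primed replication of single-stranded M13Gori by a four-protein B. subtilis holoenzyme is measured at room temperature. Double-stranded product is quantified by PicoGreen fluorescence after an EDTA stop; inhibition is scaled between DMSO and EDTA controls.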

[3] = target: Tumor susceptibility gene 101 protein (Homo sapiens) (UniProt Q99816); assay: qHTS Validation Assay for Iinhibitors of HIV-1 Budding by Blocking the Interaction of PTAP/TSG101 (AID 485342; calls by dose curve)
Tumor susceptibility gene 101 protein (Homo sapiens), sequence (Q99816 whole entry, looked up, the tested form may be a part): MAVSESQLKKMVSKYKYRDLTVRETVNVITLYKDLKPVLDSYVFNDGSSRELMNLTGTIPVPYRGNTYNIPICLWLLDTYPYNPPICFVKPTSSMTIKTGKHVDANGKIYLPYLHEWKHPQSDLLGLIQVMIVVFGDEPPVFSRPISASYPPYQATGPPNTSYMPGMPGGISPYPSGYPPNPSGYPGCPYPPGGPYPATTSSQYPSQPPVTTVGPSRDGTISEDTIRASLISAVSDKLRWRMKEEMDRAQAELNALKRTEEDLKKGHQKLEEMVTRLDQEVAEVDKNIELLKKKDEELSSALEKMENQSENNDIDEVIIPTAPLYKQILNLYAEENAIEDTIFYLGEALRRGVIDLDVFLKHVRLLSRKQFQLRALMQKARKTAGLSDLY
Summary of the method: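 Fluorescence anisotropy measured PTAP-Tsg101 interaction. Final concentrations were 10 uM protein domain and 50 nM labeled peptide, equilibrated 20 min at room temperature.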

[4] = target: Beta-2 adrenergic receptor (Homo sapiens) (UniProt P07550); assay: qHTS validation assay of beta-arrestin-biased ligands of beta2-adrenergic receptor (AID 485366)
Beta-2 adrenergic receptor (Homo sapiens), sequence (P07550 whole entry, looked up): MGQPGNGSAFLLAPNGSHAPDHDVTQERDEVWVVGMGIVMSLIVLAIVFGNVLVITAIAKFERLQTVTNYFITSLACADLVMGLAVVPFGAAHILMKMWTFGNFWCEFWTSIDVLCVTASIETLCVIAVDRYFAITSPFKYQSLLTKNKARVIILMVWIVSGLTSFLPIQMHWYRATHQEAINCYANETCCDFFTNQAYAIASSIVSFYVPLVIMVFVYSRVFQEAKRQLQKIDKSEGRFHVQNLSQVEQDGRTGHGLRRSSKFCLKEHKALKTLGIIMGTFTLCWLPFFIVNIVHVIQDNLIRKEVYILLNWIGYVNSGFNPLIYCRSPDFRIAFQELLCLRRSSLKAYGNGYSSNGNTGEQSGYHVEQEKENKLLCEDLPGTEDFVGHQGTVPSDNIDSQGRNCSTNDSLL
Summary of the method: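 Agonism was measured as beta-arrestin recruitment to recombinant beta2-AR, releasing tTA to drive luciferase. Cells were exposed for 18 hr at 37 degrees C to a series up to 46 microM. %Activity from corrected luminescence gave concentration-response curves.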

[5] = target: Thioredoxin reductase 1, cytoplasmic (Rattus norvegicus) (UniProt O89049); assay: qHTS Assay for Substrates of Mammalian Selenoprotein Thioredoxin Reductase 1 (TrxR1) (AID 488772);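 further: a drop in NADPH fluorescence below the no-compound background marks a TrxR1 substrate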; further: potency means the concentration at half of the fitted maximal effect
Thioredoxin reductase 1, cytoplasmic (Rattus norvegicus), sequence (O89049 whole entry, looked up): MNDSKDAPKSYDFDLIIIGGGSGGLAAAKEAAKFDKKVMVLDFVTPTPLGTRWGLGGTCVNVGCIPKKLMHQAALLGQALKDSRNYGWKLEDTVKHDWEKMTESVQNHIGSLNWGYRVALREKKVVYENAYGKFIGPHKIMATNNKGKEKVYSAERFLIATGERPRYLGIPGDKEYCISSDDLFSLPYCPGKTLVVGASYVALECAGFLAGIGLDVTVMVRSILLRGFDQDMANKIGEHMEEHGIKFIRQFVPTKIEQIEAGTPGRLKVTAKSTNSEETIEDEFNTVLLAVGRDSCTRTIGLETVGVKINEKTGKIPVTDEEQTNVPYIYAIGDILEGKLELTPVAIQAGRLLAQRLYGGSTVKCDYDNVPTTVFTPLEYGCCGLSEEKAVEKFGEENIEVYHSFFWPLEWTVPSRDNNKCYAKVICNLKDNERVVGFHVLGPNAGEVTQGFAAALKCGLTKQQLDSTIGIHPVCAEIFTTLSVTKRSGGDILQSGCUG
Summary of the method: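 In this dual-purpose format, potential substrates are identified from the first fluorescence read after selenite addition, not from the 8-minute delta. Rat enzyme is preincubated with NADPH and then with compound at ~22 deg C.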

[6] = target: Thioredoxin reductase 1, cytoplasmic (Rattus norvegicus) (UniProt O89049); assay: qHTS Assay for Inhibitors of Mammalian Selenoprotein Thioredoxin Reductase 1 (TrxR1) (AID 488773); conditions: Potency: inhibition; further: nearly all actives have a fitted effect of over 40% in size; further: potency means the concentration at half of the fitted maximal effect
Summary of the method: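 Inhibition is scored from the loss of NADPH fluorescence between first and last reads of an 8-min kinetic run. Selenite (400 uM) was the substrate, added after 15 min compound preincubation at room temperature.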

[7] = target: ATP-dependent 6-phosphofructokinase (Trypanosoma brucei brucei) (UniProt O15648); assay: qHTS Validation Assay to Find Inhibitors of T. brucei phosphofructokinase (AID 485368); further: potency means the concentration at half of the fitted maximal effect
ATP-dependent 6-phosphofructokinase (Trypanosoma brucei brucei), sequence (O15648 whole entry, looked up): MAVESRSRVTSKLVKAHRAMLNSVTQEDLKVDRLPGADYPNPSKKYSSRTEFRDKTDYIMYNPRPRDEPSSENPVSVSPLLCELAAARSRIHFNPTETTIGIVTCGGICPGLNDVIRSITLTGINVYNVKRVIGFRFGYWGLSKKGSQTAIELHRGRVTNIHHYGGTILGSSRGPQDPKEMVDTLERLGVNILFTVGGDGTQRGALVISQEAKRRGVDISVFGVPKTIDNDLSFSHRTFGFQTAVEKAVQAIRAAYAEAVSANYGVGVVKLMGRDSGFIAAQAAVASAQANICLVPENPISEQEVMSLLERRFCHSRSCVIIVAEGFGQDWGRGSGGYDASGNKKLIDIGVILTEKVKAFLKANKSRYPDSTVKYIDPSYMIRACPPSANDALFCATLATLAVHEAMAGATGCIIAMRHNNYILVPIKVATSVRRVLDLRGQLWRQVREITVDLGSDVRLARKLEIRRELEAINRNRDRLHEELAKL
Summary of the method: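 ADP-Glo luminescence, two-step: residual ATP depleted, then ADP converted to ATP for luciferase. Enzyme 1.25 nM, F6P 0.5 mM, ATP 0.1 mM, pH 8.0 TEA buffer, 45 min RT. Curves fitted and classed by quality and efficacy.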

[8] = Quantitative high throughput screen for delayed death inhibitors of the malarial parasite plastid, 96 hour incubation (AID 488745); further: nearly all actives have a fitted effect of over 70% in size; further: potency means the concentration at half of the fitted maximal effect
Summary of the method: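 Readout is firefly luciferase luminescence from an integrated reporter in P. falciparum; lower signal marks inhibited growth. Cultures at 2% hematocrit and 0.1% parasitemia were treated with compound across two generations (96 h, 37 C, 5% CO2).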

[9] = Quantitative high throughput screen for delayed death inhibitors of the malarial parasite plastid, 48 hour incubation (AID 488752); further: nearly all actives have a fitted effect of over 65% in size; further: potency means the concentration at half of the fitted maximal effect
Summary of the method: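 First, compound was pinned into RPMI 1640 medium containing 0.5% Albumax. Next, reporter-parasite-infected erythrocytes were added to 2% hematocrit and 0.1% parasitemia. After 48 h at 37 C under 5% CO2, luciferase detection reagent was added and luminescence read.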

[10] = qHTS Validation Assay to Find Inhibitors of Chronic Active B-Cell Receptor Signaling (AID 485345; active means well fitted curve in the direction sought with a large enough effect in the main read-out, with a control signal flat, not every such curve was filed as active)
Summary of the method: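 TMD8 ABC-DLBCL cells with dox-inducible green luciferase–IκBα fusion and red native luciferase; compounds 46 uM–3 nM, 4 h at 37C with doxycycline in 0.5% FBS IMDM. Green/red ratio normalized to basal and 10 uM MG-132.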

Measured: Potency

Nc1nc(Cl)nc2c1ncn2[C@@H]1O[C@H](COP(=O)(O)OP(=O)(O)OP(=O)(O)O)[C@@H](O)[C@H]1O
inactive: [1] | [2] | [3] | [4] | [5] | [6]

CCCCCC(O)c1cccc(OCc2ccc3ccccc3n2)c1 (stereo not given)
inactive: [1] | [2] | [3] | [4] | [5] | [6]

Clc1ccc(N2CCN(Cc3c[nH]c4ncccc34)CC2)cc1
inactive: [1] | [2] | [3] | [4] | [7] | [8] | [9] | [5] | [6]

CNC(=O)[C@H]1O[C@@H](n2cnc3c(NCc4cccc(I)c4)ncnc32)[C@H](O)[C@@H]1O
inactive: [1] | [2] | [3] | [4] | [5] | [6]

O=Nc1ccc2oc(=O)ccc2c1
inactive: [1] | [2] | [3] | [4] | [8] | [5]
active: [7] 19 µM

O=C1C(SCCO)=C(SCCO)C(=O)c2ccccc21
inactive: [1] | [2] | [3] | [4]
active: [7] 12 µM | [5] 16.8 µM | [6] 26.7 µM

O=[N+]([O-])c1ccc2c(c1)S(=O)(=O)C=C2
active: [6] 2.12 µM
inactive: [1] | [2] | [3] | [4] | [5]

NC[C@@H]1O[C@H](C23CC4CC(CC(C4)C2)C3)Cc2c1ccc(O)c2O
active: [8] 3.29 µM | [9] 3.7 µM
inactive: [1] | [2] | [3] | [5] | [6]

CNC(=O)[C@H]1O[C@@H](n2cnc3c(NCc4ccc(N)cc4)ncnc32)[C@H](O)[C@@H]1O
inactive: [1] | [2] | [3] | [4] | [7] | [5]

O=C1/C(=C/c2ccsc2)CC/C1=C\c1cccs1
inactive: [1] | [2] | [3] | [4] | [6]

CN(C)c1nc(N)c(C(=O)N=C(N)N)nc1Cl
inactive: [1] | [2] | [3] | [9] | [5] | [6]

CCN1/C(=C/C(C)=O)Sc2ccc(OC)cc21
inactive: [1] | [2] | [3] | [4] | [7] | [8] | [9] | [6]

C=CC(=O)c1ccc(CCCCCC)cc1
active: [6] 15 µM
inactive: [1] | [2] | [3] | [4] | [5]

O=C1NC(=O)/C(=C/c2ccc(-c3ccc(F)cc3O)o2)S1
inactive: [1] | [2] | [3] | [4] | [5]

Cn1c(=O)c2[nH]c(-c3ccccc3)nc2n(C)c1=O
inactive: [1] | [2] | [3] | [4] | [7] | [8] | [9] | [6]

COc1cc(SC)ccc1C(=O)N1CCC(Cc2ccccc2)CC1
inactive: [1] | [2] | [3] | [4] | [7] | [5] | [6]

CC(C)(C=O)Cc1cc(C(C)(C)C)c(O)c(C(C)(C)C)c1
inactive: [1] | [2] | [3] | [4] | [7] | [8] | [9] | [5] | [6]

N#C/C(=C\c1ccc(-c2cc(Cl)ccc2Cl)o1)C(=O)Nc1cccc2ncccc12
inactive: [1] | [2] | [3] | [5]

CC(=O)/C=C1\C(=O)N(C)c2ccccc21
inactive: [1] | [2] | [3] | [4] | [7]
active: [6] 29.9 µM

CCCCC/C=C\CC(O)/C=C/c1cccc(CC(O)CCCCO)n1 (stereo not given)
inactive: [1] | [2] | [3] | [4] | [7] | [9] | [5]

NC(=S)c1ccc[n+]([C@@H]2O[C@@H](COP(=O)([O-])OP(=O)(O)OC[C@H]3O[C@@H](n4cnc5c(N)ncnc54)[C@H](OP(=O)(O)O)[C@@H]3O)C(O)C2O)c1 (stereo not given in full)
inactive: [1] | [2] | [3] | [4] | [7] | [5] | [6]

Fc1cccc(/C=N/N=C/c2cccc(F)c2)c1
inactive: [1] | [2] | [3] | [7] | [5] | [6]

C#C[C@]1(O)CC[C@H]2[C@@H]3CCC4=Cc5oncc5CC4(C)[C@H]3CCC21C (stereo not given in full)
inactive: [1] | [2] | [3] | [4] | [5] | [6]

Brc1c(Br)c(Br)c2n[nH]nc2c1Br
inactive: [1] | [2] | [3] | [4] | [8] | [9] | [5] | [6]

CCCN(CC1CC1)c1nc(C)nc(Nc2c(Cl)cc(Cl)cc2Cl)c1Cl
active: [8] 2.33 µM | [9] 2.62 µM
inactive: [1] | [2] | [10] | [4] | [5] | [6]

CC(=O)N[C@H](C(=O)O)C(C)(C)SN=O
inactive: [1] | [2] | [4] | [8] | [9] | [6]

O=C(O)CC1CCCc2ccccc2C1O (stereo not given)
inactive: [1] | [2] | [10] | [4] | [7] | [8] | [9] | [6]

OC[C@H]1O[C@@H](n2cnc3c(NC4CCCC4)ncnc32)[C@H](O)[C@@H]1O
inactive: [1] | [2] | [4] | [5] | [6]

Cc1ccc(C(=O)O[C@H](C(=O)O)[C@@H](OC(=O)c2ccc(C)cc2)C(=O)O)cc1 (tested in a mixture with another compound)
inactive: [1] | [2] | [10] | [4] | [7] | [8] | [9] | [5] | [6]

O=C(Nc1cccc(C(=O)Nc2ccc(S(=O)(=O)O)c3cc(S(=O)(=O)O)cc(S(=O)(=O)O)c23)c1)Nc1cccc(C(=O)Nc2ccc(S(=O)(=O)O)c3cc(S(=O)(=O)O)cc(S(=O)(=O)O)c23)c1
inactive: [3] | [10] | [4] | [8] | [5]
active: [1] 8.26 µM | [7] 0.0379 µM

CSc1ccccc1N1CCN(CCCCCC(=O)NC2CCCc3ccccc32)CC1 (stereo not given)
inactive: [1] | [2] | [7] | [6]

CCCn1c(=O)c2[nH]c(-c3ccc(OCC(=O)NCCN)cc3)nc2n(CCC)c1=O
inactive: [1] | [3] | [10] | [4] | [6]
